Laboratory results from publication PMC5540273 (PLoS ONE, 2017).

Key:
Conditions in all cases: concentration: 1 μM, replicates: in singlicate; n = 1
[1] = test system: NEK11
[2] = test system: NEK1
[3] = test system: NEK2
[4] = test system: NEK3
[5] = test system: NEK4
[6] = test system: NEK5
[7] = test system: NEK6
[8] = test system: NEK7
[9] = test system: NEK9
[10] = test system: T1, NIK
T1 construct: gene MAP3K14
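Note: KINOMEscan kinase panel screen.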

Compound: COc1ccc(-c2coc3ccc(-c4nnc(SCc5ccc(OC)c(C(F)(F)F)c5)o4)cc23)cc1
- %Inh [1]: 0%
- %Inh [2]: 0%
- %Inh [3]: 8%
- %Inh [4]: 0%
- %Inh [5]: 2%
- %Inh [6]: 0%
- %Inh [7]: 13%
- %Inh [8]: 0%
- %Inh [9]: 0%
- %Inh [10]: 1%

Compound: Cc1ccc(C(=O)Nc2ccc(Nc3ccnc4cc(-c5nccs5)ccc34)cc2O)cc1.Cl [GW494702]
- %Inh [1]: 40%
- %Inh [2]: 0%
- %Inh [3]: 0%
- %Inh [4]: 0%
- %Inh [5]: 3%
- %Inh [6]: 0%
- %Inh [7]: 0%
- %Inh [8]: 0%
- %Inh [9]: 0%
- %Inh [10]: 12%

Compound: CCc1ccc(-c2ccc3c(c2)-c2c(cnn2C)S(=O)(=O)N3C)cc1
- %Inh [1]: 0%
- %Inh [2]: 0%
- %Inh [3]: 5%
- %Inh [4]: 0%
- %Inh [5]: 0%
- %Inh [6]: 0%
- %Inh [7]: 0%
- %Inh [8]: 0%
- %Inh [9]: 0%
- %Inh [10]: 0%

Compound: CCn1c(-c2nonc2N)nc2c(C#CC(C)(C)O)nc(OC[C@H](N)c3ccccc3)cc21 [GSK943949]
- %Inh [1]: 0%
- %Inh [2]: 0%
- %Inh [3]: 0%
- %Inh [4]: 3%
- %Inh [5]: 0%
- %Inh [6]: 0%
- %Inh [7]: 14%
- %Inh [8]: 0%
- %Inh [9]: 0%
- %Inh [10]: 72%

Compound: Clc1ccc(-c2nn3ncccc3c2-c2ccnc(Nc3ccc4c(c3)OCCO4)n2)cc1 [GW829116]
- %Inh [1]: 0%
- %Inh [2]: 0%
- %Inh [3]: 0%
- %Inh [4]: 12%
- %Inh [5]: 0%
- %Inh [6]: 0%
- %Inh [7]: 0%
- %Inh [8]: 0%
- %Inh [9]: 0%
- %Inh [10]: 10%

Compound: Cc1ccc(S(=O)(=O)Nc2ccc(Nc3nccc(Nc4cccc5[nH]ncc45)n3)cc2)cc1 [GSK581271]
- %Inh [1]: 27%
- %Inh [2]: 0%
- %Inh [3]: 4%
- %Inh [4]: 0%
- %Inh [5]: 20%
- %Inh [6]: 5%
- %Inh [7]: 0%
- %Inh [8]: 0%
- %Inh [9]: 11%
- %Inh [10]: 0%

Compound: O=C(Nc1n[nH]c2cc(-c3ccoc3)ccc12)C1CC1 [SB-738481]
- %Inh [1]: 4%
- %Inh [2]: 0%
- %Inh [3]: 8%
- %Inh [4]: 2%
- %Inh [5]: 1%
- %Inh [6]: 0%
- %Inh [7]: 11%
- %Inh [8]: 16%
- %Inh [9]: 0%
- %Inh [10]: 9%

Compound: CN1CCN(Cc2cccc(-c3ccc4c(Nc5ccc(Oc6ccccc6)cc5)ccnc4c3)c2)CC1 [GW578342]
- %Inh [1]: 28%
- %Inh [2]: 0%
- %Inh [3]: 0%
- %Inh [4]: 3%
- %Inh [5]: 0%
- %Inh [6]: 0%
- %Inh [7]: 0%
- %Inh [8]: 0%
- %Inh [9]: 16%
- %Inh [10]: 24%

Compound: Nc1ncnc2c1nc(-c1ccccc1)n2-c1ccccc1 [SKF-97293]
- %Inh [1]: 30%
- %Inh [2]: 23%
- %Inh [3]: 0%
- %Inh [4]: 2%
- %Inh [5]: 26%
- %Inh [6]: 0%
- %Inh [7]: 15%
- %Inh [8]: 6%
- %Inh [9]: 0%
- %Inh [10]: 34%

Compound: Cl.Cl.NCC(NC(=O)c1cc(-c2ccccc2)c(-c2ccnc3[nH]ccc23)s1)c1ccccc1 (stereo not drawn) [GSK1321561]
- %Inh [1]: 6%
- %Inh [2]: 0%
- %Inh [3]: 8%
- %Inh [4]: 0%
- %Inh [5]: 0%
- %Inh [6]: 6%
- %Inh [7]: 0%
- %Inh [8]: 0%
- %Inh [9]: 13%
- %Inh [10]: 17%

Compound: CSc1cccc2c(-c3ccncn3)c(-c3ccc(F)cc3)nn12 [GW514786]
- %Inh [1]: 0%
- %Inh [2]: 0%
- %Inh [3]: 0%
- %Inh [4]: 0%
- %Inh [5]: 15%
- %Inh [6]: 7%
- %Inh [7]: 0%
- %Inh [8]: 0%
- %Inh [9]: 1%
- %Inh [10]: 14%

Compound: COC(=O)Nc1nc2cc(Oc3ccc(NC(=O)Nc4cc(C(F)(F)F)ccc4F)cn3)ccc2[nH]1.Cl.Cl [GW681170]
- %Inh [1]: 34%
- %Inh [2]: 0%
- %Inh [3]: 0%
- %Inh [4]: 0%
- %Inh [5]: 0%
- %Inh [6]: 0%
- %Inh [7]: 0%
- %Inh [8]: 0%
- %Inh [9]: 35%
- %Inh [10]: 26%

Compound: CC(=O)N1CCN(c2ccc(Nc3nccc(-c4sc(C(C)C)nc4-c4cccc(NS(=O)(=O)c5cccc(Cl)c5)c4)n3)cn2)CC1 [GSK1660437]
- %Inh [1]: 90%
- %Inh [2]: 0%
- %Inh [3]: 42%
- %Inh [4]: 0%
- %Inh [5]: 6%
- %Inh [6]: 2%
- %Inh [7]: 32%
- %Inh [8]: 73%
- %Inh [9]: 85%
- %Inh [10]: 17%

Compound: COc1cccc(C(=O)Nc2cccc(Oc3ccc4nc(NC(=O)C5CC5)cn4n3)c2)c1
- %Inh [1]: 0%
- %Inh [2]: 16%
- %Inh [3]: 8%
- %Inh [4]: 19%
- %Inh [5]: 0%
- %Inh [6]: 23%
- %Inh [7]: 5%
- %Inh [8]: 0%
- %Inh [9]: 0%
- %Inh [10]: 0%

Compound: Cc1occc1-c1ncc(OC[C@@H](N)Cc2c[nH]c3ccccc23)cc1-c1ccc2[nH]nc(C)c2c1.O=C(O)C(F)(F)F [GSK682037]
- %Inh [1]: 0%
- %Inh [2]: 24%
- %Inh [3]: 0%
- %Inh [4]: 0%
- %Inh [5]: 0%
- %Inh [6]: 24%
- %Inh [7]: 0%
- %Inh [8]: 0%
- %Inh [9]: 8%
- %Inh [10]: 78%
